E coli growth-1: reduces bacterial viability in AddAB counter-screen; E. coli V3065 growth, OD600 absorbance, 18 h; AID 449728; inhibition, % at 11.9 µM; hit rate 0.27% among 330,000;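 active = inhibition above the campaign's mean inhibition across all tested compounds plus 3 SD, cut at about 9.9% in these data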;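 also: uninfected addAB+ strain grown without phage in ampicillin broth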
pCIP destab: p/CIP protein destabilization | Q05BA5 | F442A p/CIP-EGFP cells, EGFP fluorescence, 16 h | decrease of EGFP signal, % at 10 µM | hit rate 0.01% among 290,000 | AID 1984;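 active = EGFP signal decrease of at least 30% at 10 µM or well 3 SD below plate mean, unless failing retest; inactive = the rest, including hits failing retest or dose response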
Target sequence (Q05BA5 1-1403): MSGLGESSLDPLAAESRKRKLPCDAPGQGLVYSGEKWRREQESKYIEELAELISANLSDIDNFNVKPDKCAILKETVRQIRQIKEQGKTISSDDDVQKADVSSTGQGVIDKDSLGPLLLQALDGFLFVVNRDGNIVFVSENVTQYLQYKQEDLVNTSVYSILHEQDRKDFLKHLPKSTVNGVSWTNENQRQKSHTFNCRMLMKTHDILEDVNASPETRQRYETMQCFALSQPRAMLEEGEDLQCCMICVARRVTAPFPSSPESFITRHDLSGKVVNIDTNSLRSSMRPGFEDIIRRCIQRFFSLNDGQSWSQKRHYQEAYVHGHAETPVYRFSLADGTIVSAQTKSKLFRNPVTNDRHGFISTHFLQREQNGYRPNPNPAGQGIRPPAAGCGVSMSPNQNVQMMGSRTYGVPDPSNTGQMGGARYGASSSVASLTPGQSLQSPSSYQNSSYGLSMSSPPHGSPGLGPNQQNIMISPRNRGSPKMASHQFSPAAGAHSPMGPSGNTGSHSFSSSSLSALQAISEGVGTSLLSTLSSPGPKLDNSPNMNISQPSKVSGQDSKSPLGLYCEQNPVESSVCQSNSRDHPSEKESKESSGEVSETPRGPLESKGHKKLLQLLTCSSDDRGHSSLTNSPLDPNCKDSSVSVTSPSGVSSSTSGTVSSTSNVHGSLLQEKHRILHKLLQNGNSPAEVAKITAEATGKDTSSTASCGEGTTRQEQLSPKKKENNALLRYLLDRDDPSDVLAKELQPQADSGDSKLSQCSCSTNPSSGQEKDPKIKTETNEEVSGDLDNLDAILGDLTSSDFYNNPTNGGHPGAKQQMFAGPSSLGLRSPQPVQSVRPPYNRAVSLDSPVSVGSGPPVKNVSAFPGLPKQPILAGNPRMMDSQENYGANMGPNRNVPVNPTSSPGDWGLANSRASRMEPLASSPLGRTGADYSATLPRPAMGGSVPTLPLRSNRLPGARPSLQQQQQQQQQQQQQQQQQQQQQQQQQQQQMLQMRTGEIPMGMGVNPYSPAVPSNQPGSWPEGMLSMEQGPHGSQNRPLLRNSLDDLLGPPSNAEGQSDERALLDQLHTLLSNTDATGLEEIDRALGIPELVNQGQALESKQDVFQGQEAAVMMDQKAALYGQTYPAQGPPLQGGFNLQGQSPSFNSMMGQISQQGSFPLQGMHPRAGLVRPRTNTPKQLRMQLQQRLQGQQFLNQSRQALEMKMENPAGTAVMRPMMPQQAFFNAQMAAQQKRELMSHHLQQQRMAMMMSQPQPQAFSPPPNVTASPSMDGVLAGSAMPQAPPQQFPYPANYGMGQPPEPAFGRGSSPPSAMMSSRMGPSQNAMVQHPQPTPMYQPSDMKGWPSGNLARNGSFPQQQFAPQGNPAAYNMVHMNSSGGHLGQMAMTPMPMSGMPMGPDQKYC
phage Ecoli inh: E. coli growth loss with phage present; growth absorbance; hit rate 0.26% among 360,000; inhibition, % at 11.9 µM; AID 651602; in the data active = inhibition above about 11%
AddAB inh: less growth of phage-infected E. coli with AddAB | E. coli expressing H. pylori AddAB, absorbance growth | inhibition, % at 11.9 µM | hit rate 0.29% among 330,000; in the data active = inhibition above about 12%
E coli growth-2: E. coli growth inhibition. OD600 absorbance (no concentration beside the values). Escherichia coli growth, OD600, 23 h; stronger effect = lower value. AID 1053175. hit rate 0.21% among 330,000;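 active = OD600 absorbance below the run mean of sample wells minus 3.6 SD, in any replicate, cut at about 0.56 in these data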
Tat transport: inhibitors of E. coli Tat protein transport; inhibition, % at 10 µM; AID 488895; E. coli MC4100 TorA-mCherry Tat export, fluorescence; hit rate 0.036% among 340,000;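 active = mean replicate inhibition at least 50% and at least half of replicates individually reaching 50%; inconclusive = only one of the two criteria met; inactive = neither criterion met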;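 also: exported cargo escapes ClpAP degradation while cytoplasmic cargo is degraded and loses fluorescence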
AddAB conf: growth loss of T4-infected E. coli expressing H. pylori AddAB, confirmed; shares compounds with AddAB inh; E. coli V3065 expressing H. pylori AddAB, T4 phage, OD; T4 phage with gene 2 nonsense mutations; inhibition, % at 11.9 µM; hit rate 64% among 880;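 active = mean inhibition above a set limit taken from the earlier primary screen, cut at about 13% in these data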;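 also: higher means less bacterial growth since AddAB block lets phage replicate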
RecBCD counter: AddAB counter-screen: growth loss of RecBCD+ E. coli infected with mutant T4 phage; shares compounds with AddAB inh; E. coli V66 + mutant T4 phage, OD growth; inhibition, % at 11.9 µM; hit rate 73% among 880; AID 488955;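 active = mean inhibition above the mean of solvent-only control wells plus 3 SD, cut at about 4% in these data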;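 also: optical density read after an 18 h incubation at 37 °C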
Bact viability: counter-screen: bacterial growth inhibition. AID 488956. hit rate 35% among 880. bacterial viability, absorbance (AddAB counterscreen). shares compounds with AddAB inh. inhibition, % at 11.9 µM; in the data active = inhibition above about 25%
Hits are given with their value; . = inactive; ? = inconclusive; / = no result shown. In the library only some 0.51% were active in any assay of this set; here they are far more common.

SMILES	E coli growth-1	pCIP destab	phage Ecoli inh	AddAB inh	E coli growth-2	Tat transport	AddAB conf	RecBCD counter	Bact viability
CN1/C(=C/c2cccc[n+]2CCO)Sc2ccccc21	.	.	.	.	.	.	/	/	/
Cc1cc(-c2[nH]nc3c2C(c2ccc(Cl)cc2)C(C#N)=C(N)O3)c(C)s1 (stereo unspecified)	.	.	.	.	.	.	/	/	/
CO[C@@]12[C@H](COC(N)=O)C3=C(C(=O)C(C)=C(N)C3=O)N1C[C@@H]1N[C@@H]12	13.9	/	.	15.1	/	.	76.9	16.4	69.8
COc1ccc(-c2nc(C(N)=O)c3[nH]c(=O)n(-c4ccccc4OC)c3n2)c(OC)c1	18	.	.	43	.	.	.	.	.
Cc1ccc(S(=O)(=O)N2CCC(C(=O)NNC(=O)c3ccccc3O)CC2)cc1C	.	/	.	14	.	.	.	9.4	.
O=[N+]([O-])CC(c1ccccc1)c1c[nH]c2ccccc12 (stereo unspecified)	.	/	.	.	.	/	/	/	/
CCn1cc(C(=O)NN)c(=O)c2cc(F)c(N3CCN(C)CC3)cc21	16	.	.	18	.	.	47	.	29
Cn1ccnc1SCC(=O)c1ccc(F)cc1	.	/	.	.	.	/	/	/	/
Cc1ccc(CNC(=O)C(=O)NCC2OCCN2S(=O)(=O)c2cccs2)cc1 (stereo unspecified)	87	.	.	95	.	.	.	.	.
CCOC(=O)C1CN(c2cc3c(cc2F)c(=O)c(C(=O)O)cn3CC)OC1C(=O)OCC (stereo unspecified)	.	.	.	.	.	.	/	/	/
CCCC(=O)NC(c1ccc(C)cc1)c1ccc2cccnc2c1O (stereo unspecified)	33.7	.	/	23.8	/	.	28.1	26.2	.
CCOC(=O)c1cn(C2CC2)c2c(F)c(NCCCN(C)C)c(F)cc2c1=O	.	/	.	13	.	.	13	.	.
Cc1ccc2ccc(C3C(=O)c4ccccc4C3=O)nc2c1	.	/	.	.	.	.	/	/	/
CCCCCCC(=O)N1CCN(c2cc3c(cc2F)c(=O)c(C(=O)O)cn3CC)CC1	.	/	.	.	/	.	/	/	/
Cc1cc(C)c(S(=O)(=O)N2CCOC2CNC(=O)C(=O)NCc2cccnc2)c(C)c1 (stereo unspecified)	34	.	.	54	.	.	.	.	.
O=C(COC(=O)COc1ccccc1)Nc1ncc([N+](=O)[O-])s1	.	/	.	13	.	.	33	5.7	.
Fc1ccccc1-n1cn[nH]c1=S	53.1	.	.	95.1	.	.	.	.	.
O=C(Nc1cccc(NC(=O)c2ccccc2Cl)c1)c1ccc([N+](=O)[O-])o1	10.7	.	.	13.5	/	.	83.8	5.5	.
CC1(C)CC(=O)C=C(c2ccc(COC(=O)C3CC3)cc2)C1=O	/	/	.	/	/	/	/	/	/
CCC(C)(C(=O)NC1CCCCC1)N(Cc1cccs1)C(=O)c1ccccn1 (stereo unspecified)	.	.	.	.	.	.	/	/	/
Cc1ccc(-c2c(NC(=O)c3ccco3)oc3ccccc3c2=O)cc1	39.5	.	.	93.5	.	.	.	.	.
Nc1nc(N)c2cc([N+](=O)[O-])ccc2n1	/	/	.	/	.	.	/	/	/
COc1ccc(-c2oc3ccccc3c2C#Cc2cncn2C)cc1	.	/	.	.	/	.	/	/	/
CCCNC(=O)c1ccc2c(=O)c(O)c(-c3ccc(OC)cc3)[nH]c2c1	16.4	.	/	18.1	.	.	.	12.7	.
COc1ccc(CC(=O)NCc2cccs2)cc1	.	.	.	.	.	.	/	/	/
SMILES	E coli growth-1	pCIP destab	phage Ecoli inh	AddAB inh	E coli growth-2	Tat transport	AddAB conf	RecBCD counter	Bact viability
CCCC(=O)NC(c1ccccc1OC)c1ccc2cccnc2c1O (stereo unspecified)	31.2	.	/	33.9	.	.	29.7	26.3	.
C=CCSc1nc2sc(C)c(C)c2c(=O)[nH]1	.	.	.	16.9	.	.	.	.	.
Cc1ccc(NC(=O)c2ccc([N+](=O)[O-])o2)cc1C	30.5	.	.	26.7	0.471	.	97.6	10.9	31.3
O=c1c(O)c(-c2ccccc2)oc2cc(O)cc(O)c12	.	/	.	.	.	.	/	/	/
O=C1NCCCc2c1oc1ccc(O)cc21	98.5	.	.	100.2	.	.	.	.	.
CCN1/C(=C/C=C/c2oc3ccc(-c4ccccc4)cc3[n+]2CC)Oc2ccc(-c3ccccc3)cc21	12	.	.	12	.	.	.	5.6	.
CC(CCC1CC(C)(C)OC1=O)=NNC(N)=S (stereo unspecified)	/	/	/	/	.	/	/	/	/
COc1ccc(NC(=O)Nc2ccc(F)cc2F)c(C)c1	.	.	.	.	.	.	/	/	/
O=[N+]([O-])c1ccc2c(c1)oc1ccccc12	.	.	.	.	.	.	/	/	/
CCn1cc(C(=O)O)c(=O)c2cc(F)c(N3CCN(S(=O)(=O)c4ccc(NC(=O)OC)cc4)CC3)cc21	18	.	.	37	0.061	.	101	29	100
COCCN1Cc2cccc(C(=O)NC(C)c3cccs3)c2C1=O (stereo unspecified)	.	.	.	.	.	.	/	/	/
COc1cccc(/C=N/Nc2cc(-n3nc(C)cc3-c3ccccc3)ncn2)c1O	17	.	.	18	/	.	.	8.8	.
CCOC(=O)c1ccc(NC(=O)c2ccco2)cc1	.	.	.	.	.	.	/	/	/
Cc1cc(C(C)(C)C)cc(C)c1CC1=NCCN1	10.0	.	.	14	.	.	53	.	.
CCC(=O)NC(c1ccc(C)cc1)c1cc(Cl)c2cccnc2c1O (stereo unspecified)	24.8	/	/	20.8	/	.	16.4	16.9	.
CC(NC(=O)COC(=O)c1ccc[nH]c1=O)c1ccccc1 (stereo unspecified)	.	/	.	.	.	.	/	/	/
CCCNC(=O)c1ccc2c(=O)c(O)c(-c3ccsc3)[nH]c2c1	17.8	.	/	17.8	/	.	12.6	12.4	.
c1ccc(CC2=NCCN2)cc1	.	.	.	.	.	?	/	/	/
NS(=O)(=O)c1cc2c(cc1Cl)NCNS2(=O)=O	38	.	.	55	.	.	100	6.2	75
CCCCn1c(=O)[nH]c2ccccc21	.	.	.	13.9	.	.	.	.	.
